# Values joined by “and” are separate entries in the source; they are usually repeats but may differ in a detail not shown here. Equal entries are not always repeated. Results filed as inconclusive are left out. Where a call stands in place of a potency, no number is given. The source holds several records for some structures; these can differ, active in one and inactive in another. Active and inactive are the calls of the source. Calls come from the whole dose curve.
# Test: p53 small molecule agonists, cell-based qHTS assay with rat liver microsomes: qHTS cell viability counter screen (AID 1963580); note: nearly all actives have a fitted effect of over 45% in size
# Conditions: p53RE-bla HCT-116 + rat microsomes, ATP viability, 16 h; series mostly up to 66 µM; activity change, negative = cytotoxicity: at the top concentration
# From the text: National Center for Advancing Translational Sciences [NCATS]
# Division of Preclinical Innovation [DPI]
# U.S. Environmental Protection Agency [EPA]
# National Institutes of Environmental Health Sciences [NIEHS]
# National Toxicology Program [NTP]
# U.S. Food and Drug Administration [FDA]
# p53, a tumor suppressor protein, is activated following cellular insult, including DNA damage and other cellular stresses. The activation of p53 regulates cell fate by inducing DNA repair, cell cycle arrest, apoptosis, or cellular senescence. The activation of p53, therefore, is a good indicator of DNA damage and other cellular stresses. The CellSensor p53RE-bla HCT-116 cell line contains a stably integrated beta-lactamase reporter gene under control of the p53 response elements. The activation of the reporter gene under culture conditions can be detected by fluorescence intensity. This cell line was used to screen the Tox21 10K compound library in the condition of presence of rat liver microsomes and to identify agonists that activate the p53 signaling pathway after in vitro metabolic activation (Ooka et al., Archive of Toxicology 96:1975-1987, 2022). The cytotoxicity of the Tox21 compound library against the p53 RE-bla HCT-116 cell line was tested in parallel by measuring the intra cellular ATP content in the same wells.
# Tox21 Assay Protocol Summary:
# The p53RE-bla cells were dispensed at 4,000cells/3ul/well in 1536-well black-clear bottom plates. After the assay plates were incubated at 37 C, 5% CO2 incubator for 5 hours, 23 nL of compounds dissolved in DMSO, positive controls or DMSO only was transferred to the assay plate. Following compound addition, 3 uL of rat liver microsomes (Molecular Toxicology, Boone, NC) at final concentration of 0.5 mg/mL and 1uL of B-Nicotinamide adenine dinucleotide 2'-phosphate (NADPH) at final concentration of 0.5 mg/mL were transferred to the assay plate. The plates were incubated at 37 C for 16 hours. 1 uL of LiveBLAzer detection mixture was added to each well and the plates were incubated at room temperature in the dark for 2 h. Fluorescence intensity at 460 and 530 nm emission and 405 nm excitation were measured by an Envision plate reader. For cell viability readout that measures cytotoxicity, 4 ul/well of CellTiter-Glo reagent was added into the assay plates using a Flying Reagent Dispenser. After 30 min incubation at room temperature, the luminescence intensity in the plates was measured using a ViewLux plate reader.
# Potency is the fitted concentration of half-maximal effect.
Compound,Potency,"activity change, negative = cytotoxicity"
CCOP(=S)(OCC)Oc1cc(C)nc(C(C)C)n1,inactive,
C=CC#N,inactive,
C[C@]1(O)CC[C@H]2[C@@H]3CCC4=CC(=O)CC[C@]4(C)[C@@]3(F)[C@@H](O)C[C@@]21C,,-6.34% (inactive)
CN(C)N=O,,-0.207% (inactive)
CCCC(C)(COC(N)=O)COC(=O)NC(C)C (stereo not given),inactive,
N#Cc1ccncc1,,-4.31% (inactive)
C[Si](Cn1cncn1)(c1ccc(F)cc1)c1ccc(F)cc1,,3.51% (inactive)
CC(O)CN1CCN(CC(=O)[O-])CCN(CC(=O)[O-])CCN(CC(=O)[O-])CC1.[Gd+3] (stereo not given),,-28.1% [at 30.3 µM] (inactive)
CC(C)C1(C)N=C(c2ncccc2C(=O)O)NC1=O (stereo not given),,10.2% (inactive)
COc1ccc(C=O)cc1,inactive,
O=NN1CCCCC1,,3.69% (inactive)
CC(C)C#N,inactive,
Brc1ccc(Br)cc1,,1.84% (inactive)
Cc1ccc(N=CN(C)C=Nc2ccc(C)cc2C)c(C)c1,inactive,
Cc1cc(Cl)ccc1OCCCC(=O)O,inactive,
[O-][Cl+2]([O-])O,inactive,
COC(=O)[C@@H](N)CCCN/C(N)=N/[N+](=O)[O-],,-1.66% [at 30.3 µM] (inactive)
CCCCCCCCCc1ccc(O)cc1,inactive and 40.8 µM (active),
Clc1ccc(C(c2ccc(Cl)cc2)C(Cl)(Cl)Cl)cc1,inactive,
ClC1C(Cl)C(Cl)C(Cl)C(Cl)C1Cl (stereo not given),inactive,

Compound,Potency,"activity change, negative = cytotoxicity"
Cc1ccc(-c2nc3ccc(C)cn3c2CC(=O)N(C)C)cc1,,-3.27% [at 30.3 µM] (inactive)
Nc1ccc([N+](=O)[O-])cc1N,inactive,
O=C(O)CCCc1ccc(N(CCCl)CCCl)cc1,inactive,
CCC(C)(C)c1ccc(O)cc1,inactive,
CCc1ccccc1C,,-0.77% (inactive)
CCCOC(=O)c1ccccc1C(=O)OCCC,inactive,
N#Cc1ccccc1Cl,,16.5% (inactive)
CCOC(=O)C1OC1(C)c1ccccc1 (stereo not given),inactive,
C[N+](C)(C)Cc1ccccc1,inactive,
CCNc1nc(Cl)nc(NCC)n1,inactive,
CCCn1cc[n+](C)c1,inactive,
O=C(O)COc1ccc(Cl)cc1Cl,inactive,
CCNc1nc(NCC)nc(SC)n1,,7.47% (inactive)
CCC[CH2][Sn]([Cl])([Cl])[CH2]CCC,18.5 µM (active) and 45.8 µM (active),
CO[C@@H]1[C@H](OC(=O)NC(=O)CCl)CC[C@]2(CO2)[C@H]1[C@@]1(C)O[C@@H]1CC=C(C)C,,-0.0178% [at 13.5 µM] (inactive)
N[C@@H](Cc1ccc(N(CCCl)CCCl)cc1)C(=O)O,inactive,
O=C(CCN1CC1)OCC(CO)(COC(=O)CCN1CC1)COC(=O)CCN1CC1,,9.03% (inactive)
C=CCSSCC=C,,-7.14% (inactive)
CCCCCCCCCCCCCC[P+](CCCCCC)(CCCCCC)CCCCCC,16.3 µM (active) and 20.6 µM (active) and inactive,
Cc1ncc2n1-c1ccc(Cl)cc1C(c1ccccc1F)=NC2,,-3.81% [at 30.3 µM] (inactive)
